Results filed as inconclusive are left out. Active and inactive are the calls of the source. Unless noted, calls follow the shape of the dose curve; as a rule, active = well fitted inhibition curve with a large enough effect; inconclusive = small, poorly fitted or top-dose-only effect; inactive = no such curve, though single readings can be large or run the other way.
Potency is read from the fitted curve at half-maximal effect.

Test system in the first assay: not listed separately
In words: Primary qHTS for inhibitors of nuclear receptor binding SET domain protein 2 (NSD2) in an RCH-ACV wild type WT cells (2C) (AID 1645877). Also: nearly all actives have a fitted effect of over 70% in size. The following applies: RCH-ACV (leukaemia line) NSD2 WT (2C) viability, CellTiter-Glo, 72 h; series mostly up to 44.9 µM.
As to `O=c1c(-n2ccnn2)c[nH]n1-c1cc(N2CCOCC2)ncn1`, the Potency was 20.9 µM (active).

For the compound `C=C1C(=O)O[C@@H]2CC(C)=C([C@@H](C)CCCO)[C@@H](OC(=O)C(C)C)[C@H]12`, the Potency was 14.2 µM (active).

With `Oc1ccc(Nc2nc(-c3ccc(Cl)cc3)cs2)cc1`, the Potency is 6.61 µM (active).

`Nc1ncnc2c1ncn2[C@@H]1O[C@H](CO)C[C@H]1O`: the Potency was 5.78 µM (active).

As to `CC1(C)CC23[C@@H]4CC(=O)[C@@H]2COC(=O)[C@@H]3CC[C@H]41`, the Potency was 7.28 µM (active).

`CC[C@H](CO)Nc1nc(Nc2cccc(-c3ccccn3)c2)c2ncn(C(C)C)c2n1`: the Potency is 16.3 µM (active).

As for `CCCCn1c(-c2ccccc2)nc(-c2ccccc2)c1CN(Cc1ccc2c(c1)OCO2)Cc1ccc2c(c1)OCO2`, the Potency is 18.3 µM (active).

`CCOC(=O)c1cccc(CNc2ccc(N(C)C(=O)Nc3ccccc3)cc2)c1`: the Potency was 14.5 µM (active).

Consider `CC1CCN(C(c2ccc(F)cc2)c2ccc(C(C)C(=O)O)cc2-c2ccc(C(F)(F)F)cc2)CC1` (centres undefined), for which the Potency was 11.5 µM (active).

Take `O=C(NC(NC(=S)Nc1ccc(F)c([N+](=O)[O-])c1)C(Cl)(Cl)Cl)C(c1ccccc1)c1ccccc1` (centres undefined): the Potency was 20.6 µM (active).

`COc1ccc(CNC(=O)Nc2ncc([N+](=O)[O-])s2)cc1`: the Potency is 18.6 µM (active).

Regarding `OCC(CO)(CO)NCC(O)Cn1c2ccc(Cl)cc2c2cc(Cl)ccc21` (centres undefined), the Potency was 20.5 µM (active).

`COCCOCCOc1ccc(C2=N[C@@](C)(C(=O)O)CS2)c(O)c1`: the Potency was 10.3 µM (active).

`C=C(C)C(=O)O[C@H]1[C@H]2C(=C)C(=O)O[C@@H]2C[C@@H](C)/C=C\C(=O)[C@](C)(O)[C@@H]1OC(C)=O`: the Potency result is “inactive”.

Take `COc1cc(N2CCOCC2)ccc1Nc1ncc(F)c(Nc2ccccc2NS(C)(=O)=O)n1`: the Potency was 8.17 µM (active).

As for `CC(=O)C1=C(O)C2c3c[nH]c4cccc(c34)CC2C(C)(C)N(C)C1=O` (centres undefined), the Potency is 14.5 µM (active).

Consider `O=[N+]([O-])c1ccc(-[n+]2nc(-c3ccccc3)nn2-c2ccc(I)cc2)cc1`, for which the Potency result was “inactive”.

In the case of `CC(=O)N[C@@H](CC(=O)O)C(=O)N[C@@H](CCC(=O)O)C(=O)N[C@H](C(=O)N[C@@H](CC(=O)O)C(=O)Nc1ccc2c(C)cc(=O)oc2c1)C(C)C`, the Potency was 5.15 µM (active).

Turning to `CC1CCCC(SCC(O)C(=O)O)CC(=O)c2c(O)cc(O)cc2CC(=O)O1` (centres undefined), the Potency was 3.55 µM (active).

For `COc1ccccc1NC(=O)Nc1ccc2ccccc2c1`, the Potency was 2.9 µM (active).

Regarding `Cn1cc(-c2cnc3ccc4ccc(CS(=O)(=O)NCc5ccccn5)cc4c(=O)c3c2)cn1`, the Potency was 23 µM (active).

With `CCS(=O)(=O)N(Cc1cccnc1)c1cccc(-c2ccc(C#N)cc2)c1`, the Potency was 20.5 µM (active).

As to `C=C1[C@@H](C)[C@H]2[C@H](Cc3c[nH]c4ccccc34)NC(=O)[C@]23C(=O)/C=C/C(=O)[C@H](O)/C(C)=C\[C@@H](C)C/C=C/[C@H]3[C@@H]1O`, the Potency is 0.796 µM (active).

Take `CC(C)(C)c1ccc(CNC(=S)NCc2ccc(NS(C)(=O)=O)c(F)c2)cc1`: the Potency was 12.9 µM (active).

Consider `CC1CCC(n2c3cnccc3c3cnc(Nc4ccc5c(n4)CCN(C(=O)CO)C5)nc32)CC1` (centres undefined), for which the Potency was 2.31 µM (active).

In the next assay the target is Catechol O-methyltransferase (Homo sapiens) (UniProt P21964). As to the kind of experiment: Confirmatory Screen for Target Class Profiling of Small Molecule Inhibitors of Methyltransferases (AID 1745852; calls by dose curve; as to activity change, negative = inhibition: % is scaled to controls: 0 for no effect and ±100 for the full control effect). Particulars: MTase-Glo luminescence, SAH detection, recombinant enzyme; measured here: COMT max response; stronger effect = lower value.
Chain of Catechol O-methyltransferase (Homo sapiens) (P21964 whole entry, looked up): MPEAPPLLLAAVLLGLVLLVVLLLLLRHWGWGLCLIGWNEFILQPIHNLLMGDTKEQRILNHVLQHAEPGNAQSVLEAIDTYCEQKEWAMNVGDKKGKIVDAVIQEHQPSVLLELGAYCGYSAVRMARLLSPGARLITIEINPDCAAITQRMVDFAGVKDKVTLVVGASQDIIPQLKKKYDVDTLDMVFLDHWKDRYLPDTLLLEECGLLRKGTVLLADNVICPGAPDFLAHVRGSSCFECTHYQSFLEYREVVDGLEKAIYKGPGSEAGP
`C=C1C(=O)O[C@@H]2CC(C)=C([C@@H](C)CCCO)[C@@H](OC(=O)C(C)C)[C@H]12`: the activity was -63.9%.

Regarding `CC1CCN(C(c2ccc(F)cc2)c2ccc(C(C)C(=O)O)cc2-c2ccc(C(F)(F)F)cc2)CC1` (centres undefined), the activity worked out at 4.19%.

Consider `COc1cc(N2CCOCC2)ccc1Nc1ncc(F)c(Nc2ccccc2NS(C)(=O)=O)n1`, for which the activity was -0.204%.

As to `CC(C)N(CCCNC(=O)Nc1ccc(C(C)(C)C)cc1)C[C@H]1O[C@@H](n2cc(Br)c3c(N)ncnc32)[C@H](O)[C@@H]1O`, the activity is -65.3%.

Regarding `O=[N+]([O-])c1ccc(-[n+]2nc(-c3ccccc3)nn2-c2ccc(I)cc2)cc1`, the activity is -47.4%.

On to `CN1CCN(C(=O)c2ccc(Nc3nccc(-c4cccs4)n3)cc2Cl)CC1`, for which the activity is -2.55%.

As for `Cn1cc(-c2cnc3ccc4ccc(CS(=O)(=O)NCc5ccccn5)cc4c(=O)c3c2)cn1`, the activity is -3.92%.

A further assay has as its target Guanidinoacetate N-methyltransferase (Homo sapiens) (UniProt Q14353). The description is as above. Particulars: MTase-Glo luminescence, SAH detection, recombinant enzyme; activity change, negative = inhibition: at 57.3 µM (top of the series) unless noted; series mostly up to 57.3 µM.
With `C=C1C(=O)O[C@@H]2CC(C)=C([C@@H](C)CCCO)[C@@H](OC(=O)C(C)C)[C@H]12`, the activity change, negative = inhibition turned out to be 0%.

On to `CC1CCN(C(c2ccc(F)cc2)c2ccc(C(C)C(=O)O)cc2-c2ccc(C(F)(F)F)cc2)CC1` (centres undefined), for which the activity change, negative = inhibition came to 0%.

Regarding `COc1cc(N2CCOCC2)ccc1Nc1ncc(F)c(Nc2ccccc2NS(C)(=O)=O)n1`, the activity change, negative = inhibition amounted to 2.81%.

Turning to `CC(C)N(CCCNC(=O)Nc1ccc(C(C)(C)C)cc1)C[C@H]1O[C@@H](n2cc(Br)c3c(N)ncnc32)[C@H](O)[C@@H]1O`, the Potency is 21.5 µM (active).

For the compound `O=[N+]([O-])c1ccc(-[n+]2nc(-c3ccccc3)nn2-c2ccc(I)cc2)cc1`, the Potency is 21.5 µM (active).

On to `CN1CCN(C(=O)c2ccc(Nc3nccc(-c4cccs4)n3)cc2Cl)CC1`, for which the activity change, negative = inhibition was found to be 0%.

`Cn1cc(-c2cnc3ccc4ccc(CS(=O)(=O)NCc5ccccn5)cc4c(=O)c3c2)cn1`: the Potency entry is “inactive”.
